PubChem BioAssay (NCATS)
Several values for one entry are separate records, joined by “and”; a condition that tells them apart may be missing. Identical values can stand only once. Results filed as inconclusive are left out. Activity calls are given as the source filed them. Unless noted, calls follow the shape of the dose curve; as a rule, active = well fitted curve in the direction sought with a large enough effect; inconclusive = small, poorly fitted or top-dose-only effect, or another doubt; inactive = no such curve, though single readings can be large; an effect the other way counts as inactive or inconclusive.

Key:
[1] = AP1 Signaling Pathway (AID 357; active = well fitted curve in either direction with a large enough effect, not every such curve was filed as active;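 also: ME-180 reporter cells stimulated with EGF at its EC50 level; % is scaled to controls: 0 for no effect and ±100 for the full control effect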); details: ME-180 AP-1-bla reporter, EGF-induced, beta-lactamase ratio, 5 h
Outline: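 AP-1-bla ME-180 cells, Opti-MEM + 0.5% dialyzed FBS, plated overnight 37 °C. Cpd titration + EC50 EGF, 5 h 37 °C. CCF4 2.5 h RT; ex 405, em 460/530 ratio → %activity, AC50.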

[2] = molecular target: Cytochrome P450 1A2 (Homo sapiens) (UniProt P05177); test: p450-cyp1a2 (AID 410; calls by dose curve; also: potency is read from the fitted curve at half-maximal effect;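 as to activity change, negative = inhibition: -100% = full effect of reference inhibitor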)
Outline: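 Human CYP1A2 (20nM) demethylated Luciferin-ME at its Km (100uM) in 100mM KPO4. After 10 min compound preincubation, NADPH regeneration ran the reaction 60 min at room temperature. Luciferin was read by luminescence, normalized to 57 uM furafylline.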

[3] = NFAT Signaling Pathway (AID 444; active = well fitted curve in either direction with a large enough effect, not every such curve was filed as active;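 also: carbachol stimulus at about its EC50 of 1 µM final; % is scaled to controls: 0 for no effect and ±100 for the full control effect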); details: Jurkat NFAT-bla M1, carbachol, beta-lactamase ratio, 5 h; at 7.69 µM (top of the series) unless noted
Outline: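 Jurkat cells with NFAT-driven β-lactamase reporter and co-expressed M1 receptor, stimulated with carbachol (final 1 uM, ~EC50), compound titration, 5 h at 37 °C. CCF4 loaded 1 h at RT; 460/530 nm ratio gave %activity and AC50.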

[4] = Stat Signaling Pathway (AID 446; active = well fitted curve in either direction with a large enough effect, not every such curve was filed as active;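 also: ME-180 cervical cancer cells given 40 pM IL-6 alongside compound; SIE-controlled beta-lactamase reporter measured as 460/530 nm FRET emission ratio; % is scaled to controls: 0 for no effect and ±100 for the full control effect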); details: ME-180 SIE beta-lactamase reporter, IL-6 stimulated, 5 h
Outline: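 ME-180 SIE-bla cells; overnight plating; cpd + IL-6 40 pM, 5 h, 37 C; LiveBLAzer 2.5 h RT; 460/530 nm emission ratio. Normalized to 300 pM IL-6 and 125 nM JAK inhibitor controls.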

[5] = molecular target: Glucocorticoid receptor (Homo sapiens) (UniProt P04150); test: GR-GFP Redistribution (AID 450;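 active = compounds whose dose series gives a full or clear partial fitted curve of increased nuclear translocation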; also: potency is read from the fitted curve at half-maximal effect); details: U2OS GR-GFP nuclear translocation, laser cytometry, 2 h
[6] = molecular target: Glucocorticoid receptor (Homo sapiens) (UniProt P04150); test: GR-EFC Redistribution (AID 451; calls by dose curve; also: potency is read from the fitted curve at half-maximal effect); details: CHO-K1 GR-EFC translocation, beta-gal luminescence, 2 h
Outline: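 CHO-K1 cells expressing nuclear EA and GR-ED fragments of b-gal; compounds titrated up to 46 uM final, 2 h at 37 C. GR nuclear translocation read as complemented b-gal luminescence after 1 h RT detection.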

[7] = molecular target: Mitogen-activated protein kinase 10 (Mus musculus) (UniProt Q61831); test: JNK3 AlphaScreen Assay (AID 530; active = well fitted curve in either direction with a large enough effect, not every such curve was filed as active;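 also: kinase came from lysate of stimulated human HepG2 cells; signal reports phosphorylation of biotinylated GST-cJun 1-79 at Ser73 with 10 µM ATP; % is scaled to controls: 0 for no effect and ±100 for the full control effect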)
Outline: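 qHTS format: compounds tested as titrations against IL-1beta/TNF-alpha-activated HepG2 lysate JNK3 with biotin-GST-cJun substrate and 10 uM ATP at room temperature. Loss of anti-phospho-cJun AlphaScreen signal indicates inhibition.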

[8] = molecular target: 3',5'-cyclic-AMP phosphodiesterase 4B (Homo sapiens) (UniProt Q07343); test: qHTS Assay for Inhibitors of PDE-IV (AID 607; active = well fitted activation curve with a large enough effect in the main read-out, with a control signal flat, not every such curve was filed as active; also: % of control where 0% means no effect)
Outline: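 ACTOne HEK293 cells carry a modified cAMP-gated CNG channel and express endogenous PDE4; plated 1000 cells/well, compounds up to 22.9 uM final. Membrane-potential dye fluorescence (ex 535/em 590) was read; parental cells received 10 uM forskolin + 100 uM RO 20-1724.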

[9] = qHTS Assay for Lipid Storage Modulators (AID 1519; calls by dose curve); details: Drosophila S3 cells, BODIPY lipid droplet/cell ratio, laser cytometry, cells loaded with oleic acid; for activity change, negative = inhibition: at 25.7 µM (top of the series)
Outline: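 Cells seeded at 5,000 per well were treated with compounds over a concentration series and loaded with oleic acid (400 uM, as added). Lipid droplet fluorescence (488 nm excitation, 500-530 nm channel) was read by laser-scanning cytometry and normalized to 20 uM Triacsin C.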

[10] = molecular target: ATP-dependent 6-phosphofructokinase (Trypanosoma brucei brucei) (UniProt O15648); test: qHTS Assay to Find Inhibitors of T. brucei phosphofructokinase: hit validation (AID 492961)
Outline: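 Inhibition of parasite PFK is measured as reduced ADP formation, quantified via luciferase after ATP depletion. Assay used 0.1 mM ATP, 0.5 mM F6P, 1.25 nM enzyme, 45 min incubation.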

[11] = molecular target: Ubiquitin carboxyl-terminal hydrolase 1 (Homo sapiens) (UniProt O94782); test: Inhibitors of USP1/UAF1: Pilot qHTS (AID 504865); also: nearly all actives have a fitted effect of over 35% in size; also: potency is read from the fitted curve at half-maximal effect
Outline: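 1nM USP1/UAF1 + cpd, 15 min RT; start w/ Ub-Rho 150nM final; kinetic FL 480/540 nm, 6 reads q60 s. Buffer 50mM HEPES pH 7.8, 0.5mM EDTA, 1mM TCEP, 0.01% Tween-20, 0.1 mg/ml BSA.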

[12] = molecular target: Luciferin 4-monooxygenase (Photinus pyralis) (UniProt P08659); test: Biochemical firefly luciferase enzyme assay for NPC (AID 624030);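 also: purified P. pyralis luciferase at 10 nM with luciferin and ATP substrate; 0% = DMSO and -100% = full luciferase inhibition by PTC124 control; nearly all actives have a fitted effect of over 70% in size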
Outline: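 Purified P. pyralis luciferase at 10 nM in 50 mM Tris Acetate (final), luminescence read within 5 minutes of enzyme addition to compounds. Activity normalised to PTC124 versus DMSO; concentration-response curves classed by r2, magnitude and activity.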

[13] = qHTS profiling for inhibitors of Plasmodium falciparum proliferation (AID 504749);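 also: 0% = DMSO vehicle and full inhibition = artemisinin control; nearly all actives have a fitted effect of over 60% in size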; details: P. falciparum in erythrocytes, SYBR Green DNA, 72 h, at 12.8 µM (top of the series)
Outline: (§1)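 Readout was DNA-dye fluorescence from lysed cultures, ex 485/em 535 nm. Parasitized red cells had grown 72 h with compound; data scaled between 0.29 uM artemisinin and DMSO wells and corrected using vehicle-only plates.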

AS120 = test: as above; details: P. falciparum in erythrocytes, SYBR Green DNA, 72 h; series mostly up to 28.7 µM
Outline: as §1

CP250 = test: as above; details: P. falciparum in erythrocytes, SYBR Green DNA, 72 h; series mostly up to 12.8 µM
Outline: as §1

[14] = molecular target: Pyruvate kinase (Leishmania mexicana) (UniProt Q27686); test: qHTS Validation Assay for Inhibitors of Leishmania Mexicana Pyruvate Kinase (AID 945);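 also: 0% = DMSO only neutral control wells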
Outline: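 Pyruvate kinase activity of E451W LmPYK (0.2 nM) was followed as ATP output after 1 h at room temperature with 0.5 mM PEP and 0.1 mM ADP, detected by PKLight luminescence.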

[15] = molecular target: Pyruvate kinase PKM (Homo sapiens) (UniProt P14618); test: qHTS Assay for Activators of Human Muscle Pyruvate Kinase (AID 954; active = well fitted curve in the direction sought with a large enough effect, not every such curve was filed as active;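 also: 0% = uninhibited enzyme and -100% = no enzyme or full thiadiazolimine inhibition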)
Outline: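 Luminescence from a luciferase ATP-detection/stop reagent reported PKM2 activity. Reactions contained 0.1 nM purified human enzyme, 0.5 mM PEP, 0.1 mM ADP and 7 mM MgCl2 at pH 7.2, run 1 h at RT.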

[16] = molecular target: Alpha-galactosidase A (Homo sapiens) (UniProt P06280); test: Counterscreen for Glucocerebrosidase Inhibitors: qHTS Assay for Human alpha-Galactosidase at pH 4.5 (AID 992); also: 0% is about no effect
Outline: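 Enzyme at 2 nM final was combined with compound (0.7 nM to 77 uM) and 80 uM 4-methylumbelliferyl alpha-D-galactopyranoside in 50 mM citric acid, 0.005% Tween-20, pH 4.5. After 20 min at room temperature, fluorescence was read (Ex 365/Em 440 nm); AC50 came from Hill fits.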

[17] = molecular target: alpha-glucosidase (Oryza sativa, rice) (UniProt Q653V4); test: Counterscreen for Glucocerebrosidase Inhibitors: qHTS Assay for Rice alpha-Glucosidase at pH 5.0 (AID 997);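 also: 0% = full activity with enzyme and -100% = basal without enzyme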
Outline: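 Rice alpha-glucosidase (4 nM final) with 400 uM 4-methylumbelliferyl-alpha-D-glucopyranoside in citrate buffer pH 5.0, 20 min at room temperature, stopped at pH 10; fluorescence 365/440 nm, compounds 0.7 nM–77 uM, AC50 from Hill fits.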

[18] = at 7.69 µM (top of the series) unless noted
[19] = measured here: cell count channel max response
[20] = measured here: lipid channel max response

Sequence of Glucocorticoid receptor (Homo sapiens) (P04150 whole entry, looked up, the tested form may be a part): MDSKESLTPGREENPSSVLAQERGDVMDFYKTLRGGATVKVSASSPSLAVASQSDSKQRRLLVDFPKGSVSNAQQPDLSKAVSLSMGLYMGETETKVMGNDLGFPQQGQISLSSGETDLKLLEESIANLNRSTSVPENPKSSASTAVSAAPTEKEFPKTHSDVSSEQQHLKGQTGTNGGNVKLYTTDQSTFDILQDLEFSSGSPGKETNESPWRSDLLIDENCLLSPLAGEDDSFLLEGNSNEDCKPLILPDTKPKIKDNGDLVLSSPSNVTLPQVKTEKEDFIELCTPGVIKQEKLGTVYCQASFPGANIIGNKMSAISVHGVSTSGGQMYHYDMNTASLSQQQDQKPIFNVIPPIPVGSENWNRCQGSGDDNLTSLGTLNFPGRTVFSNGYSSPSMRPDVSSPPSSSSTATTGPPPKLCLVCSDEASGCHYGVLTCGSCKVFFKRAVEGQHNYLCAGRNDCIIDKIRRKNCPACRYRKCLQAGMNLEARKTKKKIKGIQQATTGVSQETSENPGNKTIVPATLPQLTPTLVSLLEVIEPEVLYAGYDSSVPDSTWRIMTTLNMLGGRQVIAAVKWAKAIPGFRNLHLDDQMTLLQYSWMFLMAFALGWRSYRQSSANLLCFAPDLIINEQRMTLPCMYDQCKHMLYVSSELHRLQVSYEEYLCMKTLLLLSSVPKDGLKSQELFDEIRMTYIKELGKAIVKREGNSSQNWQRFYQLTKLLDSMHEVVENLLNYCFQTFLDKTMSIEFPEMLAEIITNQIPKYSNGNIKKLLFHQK
Sequence of 3',5'-cyclic-AMP phosphodiesterase 4B (Homo sapiens) (Q07343 whole entry, looked up): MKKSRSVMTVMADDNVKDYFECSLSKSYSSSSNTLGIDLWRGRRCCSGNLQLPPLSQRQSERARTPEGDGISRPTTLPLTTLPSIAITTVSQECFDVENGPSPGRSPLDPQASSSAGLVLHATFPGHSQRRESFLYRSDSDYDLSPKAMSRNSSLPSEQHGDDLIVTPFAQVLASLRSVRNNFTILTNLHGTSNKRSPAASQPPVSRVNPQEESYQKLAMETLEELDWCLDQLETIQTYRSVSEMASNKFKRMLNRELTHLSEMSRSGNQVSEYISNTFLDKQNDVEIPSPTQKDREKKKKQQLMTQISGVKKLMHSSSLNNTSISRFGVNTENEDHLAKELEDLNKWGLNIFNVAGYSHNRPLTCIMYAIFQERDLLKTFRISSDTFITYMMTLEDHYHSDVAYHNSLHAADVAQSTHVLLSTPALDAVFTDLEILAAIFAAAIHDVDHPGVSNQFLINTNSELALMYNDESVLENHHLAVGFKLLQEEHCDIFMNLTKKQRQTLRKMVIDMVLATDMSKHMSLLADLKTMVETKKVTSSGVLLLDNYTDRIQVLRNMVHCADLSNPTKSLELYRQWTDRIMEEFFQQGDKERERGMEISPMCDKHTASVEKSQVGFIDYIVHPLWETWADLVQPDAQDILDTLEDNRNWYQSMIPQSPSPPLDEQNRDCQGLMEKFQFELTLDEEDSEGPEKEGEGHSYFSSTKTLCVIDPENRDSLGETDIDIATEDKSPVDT
Sequence of Cytochrome P450 1A2 (Homo sapiens) (P05177 whole entry, looked up): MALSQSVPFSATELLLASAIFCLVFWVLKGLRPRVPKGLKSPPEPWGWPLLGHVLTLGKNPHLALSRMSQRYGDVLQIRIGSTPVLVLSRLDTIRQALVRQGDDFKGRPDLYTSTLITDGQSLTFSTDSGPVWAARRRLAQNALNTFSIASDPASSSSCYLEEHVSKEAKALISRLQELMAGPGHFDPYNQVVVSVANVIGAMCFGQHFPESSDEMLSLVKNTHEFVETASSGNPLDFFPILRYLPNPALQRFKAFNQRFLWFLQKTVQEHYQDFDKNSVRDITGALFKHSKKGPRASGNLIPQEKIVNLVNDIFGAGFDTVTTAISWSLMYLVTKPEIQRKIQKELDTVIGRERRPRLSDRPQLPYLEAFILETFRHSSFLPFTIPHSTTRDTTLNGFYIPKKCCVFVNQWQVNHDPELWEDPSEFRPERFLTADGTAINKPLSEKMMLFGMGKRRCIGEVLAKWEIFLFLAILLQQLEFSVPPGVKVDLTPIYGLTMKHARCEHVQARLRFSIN
Sequence of ATP-dependent 6-phosphofructokinase (Trypanosoma brucei brucei) (O15648 whole entry, looked up): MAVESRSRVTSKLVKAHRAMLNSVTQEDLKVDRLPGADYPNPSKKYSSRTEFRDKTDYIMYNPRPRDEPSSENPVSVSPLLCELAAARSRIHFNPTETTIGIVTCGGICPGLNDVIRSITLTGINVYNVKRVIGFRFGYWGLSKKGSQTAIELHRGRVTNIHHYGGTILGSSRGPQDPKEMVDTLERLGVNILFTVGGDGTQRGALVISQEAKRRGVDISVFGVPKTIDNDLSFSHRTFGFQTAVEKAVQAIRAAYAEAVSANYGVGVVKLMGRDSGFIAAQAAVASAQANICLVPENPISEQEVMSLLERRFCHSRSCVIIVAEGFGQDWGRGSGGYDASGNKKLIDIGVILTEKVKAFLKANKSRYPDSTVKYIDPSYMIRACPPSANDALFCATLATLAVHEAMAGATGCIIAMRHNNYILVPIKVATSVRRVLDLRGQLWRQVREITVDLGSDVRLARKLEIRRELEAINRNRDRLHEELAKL
Sequence of Ubiquitin carboxyl-terminal hydrolase 1 (Homo sapiens) (O94782 whole entry, looked up): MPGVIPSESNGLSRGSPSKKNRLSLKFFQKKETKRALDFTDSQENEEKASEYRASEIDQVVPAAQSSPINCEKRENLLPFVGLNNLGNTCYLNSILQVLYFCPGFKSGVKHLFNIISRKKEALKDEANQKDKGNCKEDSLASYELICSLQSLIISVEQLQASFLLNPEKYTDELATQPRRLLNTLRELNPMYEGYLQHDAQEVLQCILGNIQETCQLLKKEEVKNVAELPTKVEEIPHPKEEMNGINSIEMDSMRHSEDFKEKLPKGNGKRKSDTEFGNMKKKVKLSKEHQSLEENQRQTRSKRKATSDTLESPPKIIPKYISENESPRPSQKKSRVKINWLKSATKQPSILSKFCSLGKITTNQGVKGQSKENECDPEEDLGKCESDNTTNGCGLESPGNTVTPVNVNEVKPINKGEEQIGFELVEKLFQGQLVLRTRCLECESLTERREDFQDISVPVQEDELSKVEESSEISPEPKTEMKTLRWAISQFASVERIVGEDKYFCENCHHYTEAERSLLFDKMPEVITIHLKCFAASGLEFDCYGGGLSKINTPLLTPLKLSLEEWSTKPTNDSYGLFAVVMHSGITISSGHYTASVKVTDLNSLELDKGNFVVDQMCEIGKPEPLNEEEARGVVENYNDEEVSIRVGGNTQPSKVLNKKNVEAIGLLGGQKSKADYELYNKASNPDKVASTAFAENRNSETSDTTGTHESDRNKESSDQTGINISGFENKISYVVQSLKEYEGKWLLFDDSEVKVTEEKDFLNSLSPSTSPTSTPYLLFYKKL
Sequence of Luciferin 4-monooxygenase (Photinus pyralis) (P08659 whole entry, looked up): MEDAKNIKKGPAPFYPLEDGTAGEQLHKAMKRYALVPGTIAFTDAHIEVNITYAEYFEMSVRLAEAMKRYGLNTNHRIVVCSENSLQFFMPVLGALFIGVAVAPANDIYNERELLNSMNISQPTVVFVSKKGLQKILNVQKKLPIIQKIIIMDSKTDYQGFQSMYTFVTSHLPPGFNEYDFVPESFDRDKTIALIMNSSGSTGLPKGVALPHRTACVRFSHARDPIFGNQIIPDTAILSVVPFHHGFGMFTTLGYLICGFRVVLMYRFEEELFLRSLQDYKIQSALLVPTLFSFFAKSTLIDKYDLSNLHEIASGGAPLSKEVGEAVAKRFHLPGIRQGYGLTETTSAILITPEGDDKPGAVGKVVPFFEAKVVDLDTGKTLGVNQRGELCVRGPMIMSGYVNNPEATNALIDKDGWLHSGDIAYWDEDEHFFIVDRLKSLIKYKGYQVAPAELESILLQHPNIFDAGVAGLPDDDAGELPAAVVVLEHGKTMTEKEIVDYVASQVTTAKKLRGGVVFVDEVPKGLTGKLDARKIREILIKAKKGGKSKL
Sequence of Pyruvate kinase (Leishmania mexicana) (Q27686 2-499 E452W): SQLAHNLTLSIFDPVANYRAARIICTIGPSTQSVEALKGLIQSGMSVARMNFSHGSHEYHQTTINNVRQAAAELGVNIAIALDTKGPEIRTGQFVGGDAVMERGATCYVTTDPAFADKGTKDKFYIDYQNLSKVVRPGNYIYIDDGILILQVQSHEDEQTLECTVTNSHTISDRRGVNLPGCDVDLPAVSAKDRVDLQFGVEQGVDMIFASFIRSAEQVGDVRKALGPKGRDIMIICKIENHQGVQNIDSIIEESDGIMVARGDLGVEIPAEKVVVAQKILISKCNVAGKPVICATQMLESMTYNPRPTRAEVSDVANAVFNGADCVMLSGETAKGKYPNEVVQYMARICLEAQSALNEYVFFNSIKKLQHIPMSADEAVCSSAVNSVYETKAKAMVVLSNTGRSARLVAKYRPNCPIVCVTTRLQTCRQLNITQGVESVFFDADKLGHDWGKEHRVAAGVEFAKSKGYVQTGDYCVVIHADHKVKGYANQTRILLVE
Sequence of Pyruvate kinase PKM (Homo sapiens) (P14618 whole entry, looked up): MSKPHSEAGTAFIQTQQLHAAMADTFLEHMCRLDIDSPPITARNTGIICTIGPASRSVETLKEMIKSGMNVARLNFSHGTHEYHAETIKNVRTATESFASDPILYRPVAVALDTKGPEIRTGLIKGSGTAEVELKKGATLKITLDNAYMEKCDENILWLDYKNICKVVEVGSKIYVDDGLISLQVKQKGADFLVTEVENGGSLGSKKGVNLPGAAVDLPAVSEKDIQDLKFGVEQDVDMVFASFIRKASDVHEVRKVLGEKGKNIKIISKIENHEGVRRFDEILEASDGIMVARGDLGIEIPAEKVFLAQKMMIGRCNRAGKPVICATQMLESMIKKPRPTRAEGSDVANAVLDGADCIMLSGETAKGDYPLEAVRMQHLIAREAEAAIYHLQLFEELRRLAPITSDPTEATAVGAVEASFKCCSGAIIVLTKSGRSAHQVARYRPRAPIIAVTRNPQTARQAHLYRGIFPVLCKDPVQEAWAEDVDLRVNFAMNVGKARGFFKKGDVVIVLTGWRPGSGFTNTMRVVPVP

C[C@@H](C(=O)O)c1ccc(C(=O)c2cccs2)cc1
-2.07%: max response [9, 20]
-2.83%: max response [9, 19]
inactive: activity change, negative = inhibition [1, 18] 4.04% [at 17.2 µM] | Potency [2] | activity change, negative = inhibition [3] -1.88% [at 17.2 µM] | activity, negative = inhibition [4, 18] 1.29% [at 17.2 µM] | Potency [5] > 20.6 µM | Potency [6] > 20.6 µM | Potency [7] | Potency [8] | activity change, negative = inhibition [9] 0.809% | outcome [10] | Potency [11] | outcome [12] | activity, negative = inhibition ([13]; parasite line A) 0.517% | activity, negative = inhibition ([13]; parasite line B) 11.1% | Potency (AS120) | Potency (CP250)

CN(C)CC[C@@H](c1ccccc1)c1ccccn1
2.03%: max response [9, 20]
inactive: activity change, negative = inhibition ([1]; at 17.2 µM (top of the series)) 4.02% | activity change, negative = inhibition ([1]; at 38 µM (top of the series)) 8.55% | Potency [2] | activity, negative = inhibition ([4]; at 17.2 µM (top of the series)) 8.97% | activity, negative = inhibition ([4]; at 38 µM (top of the series)) 22.6% | Potency [5] > 46 µM and > 20.6 µM | Potency [6] > 46 µM and > 20.6 µM | Potency [7] | Potency [8] | outcome [14] | outcome [15] | outcome [16] | outcome [17] | activity change, negative = inhibition [9] 1.47% | Potency [11]
1.01%: max response [9, 19]

CC(=O)N(CC(O)CN(C(C)=O)c1c(I)c(C(=O)NC[C@@H](O)CO)c(I)c(C(=O)NC[C@@H](O)CO)c1I)c1c(I)c(C(=O)NC[C@@H](O)CO)c(I)c(C(=O)NC[C@@H](O)CO)c1I
inactive: activity change, negative = inhibition [1, 18] 2.7% [at 17.2 µM] | Potency [2] | activity change, negative = inhibition [3] -2.76% [at 17.2 µM] | activity, negative = inhibition [4, 18] 4.45% [at 17.2 µM] | Potency [5] > 20.6 µM | Potency [6] > 20.6 µM | Potency [7] | Potency [8] | activity change, negative = inhibition [9] 0.967% | outcome [10] | Potency [11] | outcome [12] | activity, negative = inhibition ([13]; parasite line A) 5.56% | activity, negative = inhibition ([13]; parasite line B) 6.47% | Potency (AS120) | Potency (CP250)
-17.3%: max response [9, 19]
-18.3%: max response [9, 20]

O=c1[nH]c(=O)n([C@@H]2C[C@H](O)[C@H](CO)O2)cc1I
1.83%: max response [9, 20]
inactive: activity change, negative = inhibition [1, 18] 9.17% [at 17.2 µM] | Potency [2] | activity change, negative = inhibition [3] 8.3% [at 17.2 µM] | activity, negative = inhibition [4, 18] 11.4% [at 17.2 µM] | Potency [5] > 20.6 µM | Potency [6] > 20.6 µM | Potency [7] | activity change, negative = inhibition [9] -3.3% | outcome [10] | Potency [11] | outcome [12] | activity, negative = inhibition ([13]; parasite line A) -1.96% | activity, negative = inhibition ([13]; parasite line B) 14.3% | Potency (AS120) | Potency (CP250)
2.86%: max response [9, 19]

CN(C)[C@H]1C(=O)C(C(=O)NCN2CCCC2)=C(O)[C@]2(O)C(=O)C3=C(O)c4c(O)cccc4[C@@](C)(O)[C@H]3C[C@@H]12
-14%: max response [9, 19]
inactive: activity change, negative = inhibition [1, 18] 4.94% [at 17.2 µM] | Potency [2] | activity change, negative = inhibition [3] -7.08% [at 17.2 µM] | activity, negative = inhibition [4, 18] 7.95% [at 17.2 µM] | Potency [5] > 20.6 µM | Potency [6] > 20.6 µM | Potency [7] | Potency [8] | activity change, negative = inhibition [9] -2.08% | outcome [10] | outcome [12] | activity, negative = inhibition ([13]; parasite line A) -2.6% | activity, negative = inhibition ([13]; parasite line B) 2.5% | Potency (AS120) | Potency (CP250)
active: Potency [11] 28.2 µM
-16.5%: max response [9, 20]

CCN(CC)CC#CCOC(=O)[C@@](O)(c1ccccc1)C1CCCCC1
-11.7%: max response [9, 20]
active: Potency [2] 3.98 µM and 1.26 µM
inactive: activity change, negative = inhibition ([1]; at 17.2 µM (top of the series)) 0.766% | activity change, negative = inhibition ([1]; at 38 µM (top of the series)) -1.31% | activity, negative = inhibition [4, 18] -21.9% [at 38 µM] | Potency [5] > 46 µM and > 20.6 µM | Potency [6] > 46 µM and > 20.6 µM | Potency [7] | Potency [8] | outcome [14] | outcome [15] | outcome [16] | outcome [17] | activity change, negative = inhibition [9] -3.63% | outcome [10] | Potency [11] | outcome [12] | Potency (AS120) | Potency (CP250)
-6.72%: max response [9, 19]

CN(Cc1cnc2nc(N)nc(N)c2n1)c1ccc(C(=O)N[C@H](CCC(=O)O)C(=O)O)cc1
-2.14%: max response [9, 20]
inactive: activity change, negative = inhibition ([1]; at 17.2 µM (top of the series)) 13.9% | activity change, negative = inhibition ([1]; at 38 µM (top of the series)) 2.91% and 5.9% | Potency [2] | activity, negative = inhibition ([4]; at 17.2 µM (top of the series)) 8.48% | activity, negative = inhibition ([4]; at 38 µM (top of the series)) -1.61% and 15.7% | Potency [7] | Potency [8] | activity change, negative = inhibition [9] 0.922%
-1.52%: max response [9, 19]
